Source: PubChem BioAssay (NCATS)
Inconclusive results are not listed. Calls of active or inactive are those of the source. The call rests on the fitted dose curve; in most records, active means well fitted curve in the direction sought with a large enough effect; inconclusive means small, poorly fitted or top-dose-only effect, or another doubt; inactive means no such curve, though single readings can be large; an effect the other way counts as inactive or inconclusive.

Columns and labels:
[1] = target: Glutathione peroxidase 1 (Homo sapiens) (UniProt P07203); test: Primary qHTS Assay for Inhibitors of Recombinant Selenoprotein Glutathione Peroxidase 1 (GPX1) (AID 1845191); further: nearly all actives have a fitted effect of over 65% in size; on activity, negative = inhibition: on the % scale 0 is the no-effect control and ±100 the full control effect
Summary of the method: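 10 nM GPX1 + cpd, 30 min RT; start w/ 1 mM GSH, 0.5 mM cumene hydroperoxide, 0.5 mM NADPH, 100 nM GR, 0.01% BSA; buffer 50 mM Tris-HCl pH 7.5, 2 mM EDTA, 150 mM NaCl; Fl 340/450, 0 & 15 min.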

[2] = target: Phospholipid hydroperoxide glutathione peroxidase GPX4 (Homo sapiens) (UniProt P36969); test: Primary qHTS Assay for Inhibitors of Recombinant Selenoprotein Glutathione Peroxidase 4 (GPX4) (AID 1845192); further: nearly all actives have a fitted effect of over 65% in size; on activity change, negative = inhibition: series mostly up to about 50 µM; on the % scale 0 is the no-effect control and ±100 the full control effect
Summary of the method: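 NADPH consumption, followed by fluorescence at 340/450 nm between 0 and 15 min, reports GPX4 activity via coupled glutathione reductase (100 nM). Enzyme 200 nM was pre-exposed to compound 30 min; 0.5 mM cumene hydroperoxide and 1 mM GSH served as substrates.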

[3] = Primary fluorescence-based thiol-reactive (MSTI) qHTS assay for identification of artifact compounds. (AID 1845221); further: nearly all actives have a fitted effect of over 65% in size; further: potency means the concentration at half of the fitted maximal effect;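 on activity change, negative = thiol reactive: series mostly up to about 54 µM; thiol-reactive compounds lower the probe fluorescence signal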
Summary of the method: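 A multi-concentration qHTS design tested compounds against 4 uM MSTI, pH 7.4 phosphate-buffered saline. Plates were protected from light for 1 h at room temperature before imaging fluorescence.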

[4] = test system: Nanoluciferase (engineered Oplophorus gracilirostris luciferase); test: Primary Nanoluciferase (NLuc) qHTS assay for identification of artifact compounds. (AID 1845222);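 further: series mostly up to about 54 µM; 0% = DMSO and -100% = no enzyme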
Summary of the method: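 Compounds are pinned into diluted (1:55) conditioned medium of NLuc-expressing S16 cells and held 15 min at room temperature protected from light. Nano-Glo substrate follows, and luminescence is read 5 min later.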

[5] = Primary redox qHTS assay for identification of artifact compounds. (AID 1845223); further: potency means the concentration at half of the fitted maximal effect;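 on redox activity (% of DA3003): 0% = DMSO and 100% = reference compound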
Summary of the method: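 Amplex Red (25 uM) and HRP (250 mU/mL) in HBSS, with compounds for 15 min, then 250 uM DTT for 30 min, room temperature, dark. Fluorescence 525/598 nm read; normalized to DMSO and 10 uM DA3003; Hill fit.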

[6] = target: Luciferin 4-monooxygenase (Photinus pyralis) (UniProt P08659); test: Primary firefly luciferase (FLuc) qHTS assay for identification of artifact compounds. (AID 1845220); further: nearly all actives have a fitted effect of over 60% in size;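 on activity change, negative = inhibition: series mostly up to about 54 µM; plate controls were DMSO vehicle for no effect and no enzyme for full effect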
Summary of the method: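 Cell-free, 1536-well qHTS. Buffer pH 7.6 with 0.01% Tween-20 and 0.05% BSA; 10 uM D-luciferin, 10 uM ATP; 10 nM P. pyralis luciferase; luminescence after 5 min.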

Sequence of Phospholipid hydroperoxide glutathione peroxidase GPX4 (Homo sapiens) (P36969 whole entry, looked up): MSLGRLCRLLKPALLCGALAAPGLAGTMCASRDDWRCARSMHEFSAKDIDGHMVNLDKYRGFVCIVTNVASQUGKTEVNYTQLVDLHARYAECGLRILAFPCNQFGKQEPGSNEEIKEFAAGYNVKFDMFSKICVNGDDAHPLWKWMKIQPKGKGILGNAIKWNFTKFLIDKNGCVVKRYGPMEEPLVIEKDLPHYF
Sequence of Glutathione peroxidase 1 (Homo sapiens) (P07203 whole entry, looked up): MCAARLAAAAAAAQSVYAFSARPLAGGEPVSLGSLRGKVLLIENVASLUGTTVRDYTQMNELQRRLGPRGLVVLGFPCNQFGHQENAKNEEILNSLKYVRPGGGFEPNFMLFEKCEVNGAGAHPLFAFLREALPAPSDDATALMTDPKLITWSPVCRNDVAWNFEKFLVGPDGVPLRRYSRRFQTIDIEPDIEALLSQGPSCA

C[C@@H]1O[C@@H](O[C@@H]2[C@@H](O[C@@H]3O[C@@H](C)[C@H](O[C@@H]4OC[C@H](O)[C@H](O[C@@H]5OC[C@@H](O)[C@H](O)[C@H]5O)[C@H]4O)[C@@H](O[C@@H]4OC[C@](O)(CO)[C@H]4O)[C@H]3O)[C@H](OC(=O)[C@]34CCC(C)(C)C[C@H]3C3=CCC5[C@@]6(C)C[C@H](O)[C@H](O[C@@H]7O[C@H](CO[C@@H]8OC[C@H](O)[C@H](O)[C@H]8O)[C@@H](O)[C@H](O)[C@H]7O)C(C)(C)C6CC[C@@]5(C)[C@]3(C)C[C@H]4O)OC[C@H]2O)[C@H](O)[C@H](O)[C@H]1O (some centres not stated)
inactive: activity, negative = inhibition [1] 1.11% [at 9.52 µM] | activity change, negative = inhibition [2] -0.822% [at 9.73 µM] | activity change, negative = thiol reactive [3] 203% [at 11.5 µM] | activity, negative = inhibition [4] 1.99% [at 11.6 µM] | redox activity (% of DA3003) [5] 6.31% [at 11.5 µM]

CC(C)NCC(C(=O)N1CCN(c2ncnc3c2C(C)CC3O)CC1)c1ccc(Cl)cc1 (configuration not stated)
inactive: Potency [1] | Potency [2] | Potency [3] | Potency [4] | Potency [5]

CCN1CCN(Cc2ccc(NC(=O)c3ccc(C)c(NC(=O)c4cncc(-c5cccs5)c4)c3)cc2C(F)(F)F)CC1
inactive: Potency [1] | Potency [2] | Potency [3] | Potency [4] | Potency [5]

c1ccc(-c2csc(N3CCOCC3)n2)cc1
inactive: Potency [1] | Potency [2] | Potency [4] | Potency [5]

C=C(C(=O)O)C1CC2=C(C)CCCC2(C)C[C@@H]1O (some centres not stated)
inactive: Potency [1] | Potency [2] | Potency [3] | Potency [4] | Potency [5]

Cc1cc(Nc2cc(N3CCN(C)CC3)nc(/C=C/c3ccccc3)n2)n[nH]1
inactive: Potency [1] | Potency [2] | Potency [3] | Potency [4] | Potency [5]

O=C(O)CC(=O)OC[C@H]1O[C@@H](Oc2ccc3c(c2)OC[C@H]2c4cc5c(cc4O[C@@H]32)OCO5)[C@H](O)[C@@H](O)[C@@H]1O
inactive: Potency [1] | Potency [2] | Potency [3] | Potency [4] | Potency [5]

CN[C@H](CC(C)C)C(=O)N[C@H]1C(=O)N[C@@H](CC(N)=O)C(=O)N[C@H]2C(=O)N[C@H]3C(=O)N[C@H](C(=O)N[C@H](C(=O)O)c4cc(O)cc(O)c4-c4cc3ccc4O)[C@H](O[C@H]3C[C@](C)(N)[C@@H](O)[C@H](C)O3)c3ccc(c(Cl)c3)Oc3cc2cc(c3O[C@@H]2O[C@H](CO)[C@@H](O)[C@H](O)[C@H]2O[C@H]2C[C@](C)(NCc3ccc(-c4ccc(Cl)cc4)cc3)[C@@H](O)[C@H](C)O2)Oc2ccc(cc2Cl)[C@H]1O
inactive: Potency [1] | Potency [2] | Potency [3] | Potency [4] | Potency [5]

CO[C@H]1/C=C\O[C@@]2(C)Oc3c(C)c(O)c4c(O)c(c5c(nc6cc(C)ccn65)c4c3C2=O)NC(=O)/C(C)=C\C=C/[C@H](C)[C@H](O)[C@@H](C)[C@@H](O)[C@@H](C)[C@H](OC(C)=O)[C@@H]1C
inactive: Potency [1] | Potency [2] | Potency [4]

COc1c2c(c(C)c3c1C(=O)OC3)O[C@@]1(C)CCC3(C(C)(C)O)OC(=O)CC[C@]3(C)[C@H]1C2 (some centres not stated)
inactive: Potency [1] | Potency [2] | Potency [3] | Potency [4] | Potency [5]

Cn1nnc(-c2ccc(-c3ccc(N4C[C@H](CO)OC4=O)cc3F)cn2)n1
inactive: Potency [1] | Potency [2] | Potency [3] | Potency [4] | Potency [5]

OC/C=C/C=C/[C@H]1Cc2cc(O)cc(O)c2O1
inactive: Potency [1] | Potency [2] | Potency [4]
active: Potency [3] 8.44 µM | Potency [5] 18.9 µM

CC(C)(C)C(=O)CN1C(=O)[C@H](NC(=O)Nc2cccc(C(=O)O)c2)CN(C2CCCCC2)c2ccccc21
inactive: Potency [1] | Potency [6] | Potency [3] | Potency [4] | Potency [5]

C#CC[C@H](c1nc2cc(Cl)ccc2c(=O)n1Nc1ccccc1)N(CCCN)C(=O)c1cccc(Cl)c1F
inactive: Potency [1] | Potency [6] | Potency [3] | Potency [4] | Potency [5]

C=C(C)C(=O)O[C@H]1CC2=CC(C/C(C)=C\[C@H]3OC(=O)C(=C)[C@H]13)OC2=O (some centres not stated)
inactive: Potency [1] | Potency [6] | Potency [3] | Potency [4] | Potency [5]

COc1cc2c3c(cc4ccccc4c3c1O)NC2=O
inactive: Potency [1] | Potency [6] | Potency [4] | Potency [5]
active: Potency [3] 10.6 µM

O=C(OC[C@H]1O[C@H](O[C@]2(CO)O[C@H](CO)[C@@H](O)[C@@H]2O)[C@H](O)[C@@H](O)[C@@H]1O)c1ccccc1
inactive: Potency [1] | Potency [6] | Potency [3] | Potency [4] | Potency [5]

O=C1Nc2ccccc2C(O)(c2ccccc2)C1O (configuration not stated)
inactive: Potency [1] | Potency [6] | Potency [3] | Potency [4] | Potency [5]

CCC(C)C(=O)OC1CC(C)C=C2C=CC(C)C(CCC(O)CC(O)CC(=O)O)C21 (configuration not stated)
inactive: Potency [1] | Potency [6] | Potency [3] | Potency [4] | Potency [5]

C/C=C1\[C@H](O[C@@H]2O[C@H](CO)[C@@H](O)[C@H](O)[C@H]2O)OC=C(C(=O)OC)[C@H]1CC(=O)OC[C@H]1O[C@@H](OCCc2ccc(O)cc2)[C@H](O)[C@@H](O)[C@@H]1O
active: Potency [3] 2.24 µM
inactive: Potency [1] | Potency [6] | Potency [4] | Potency [5]

COC(=O)C12CCC(C)C(C)C1C1=CCC3C4(C)CCC(OC(C)=O)C(C)(C)C4CCC3(C)C1(C)CC2 (configuration not stated)
inactive: Potency [1] | Potency [6] | Potency [3] | Potency [4] | Potency [5]

O=C(O)c1cccc(S(=O)(=O)N2CCc3ccccc3C2)c1
inactive: Potency [1] | Potency [6] | Potency [3] | Potency [4] | Potency [5]
